Measured values taken from the supplement of paper PMC11732987, “Enantioselective OTUD7B fragment discovery through chemoproteomics screening and high-throughput optimisation” (Communications Chemistry, 2025).
A number with no mark means an inactive call.

Target: COPS5 (UniProt Q92905)
Test: log2 ratio of Biotin-Ahx-Ub-VS probe labelling (fragment/DMSO); higher = less target engagement (more negative = stronger competition), active = hit call of the paper (q ≤ 0.05, log2 ratio ≤ -1)
Conditions: compound concentration: 200 uM; treatment time: 3 h
Experimental: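 Competitive ABPP in HEK293T cell lysate. Lysates were treated with each chloroacetamide fragment at 200 µM for 3 h, then with Biotin-Ahx-Ub-VS (0.5 µM, 1 h), NeutrAvidin-enriched and analysed by diaPASEF LC-MS/MS. Protein LFQ was median-normalised; average log2 ratio is fragment/DMSO from an unpaired t-test (n=3 treated, n=44 DMSO). Hits: q ≤ 0.05, log2 ratio ≤ -1, unique peptides ≥ 2.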

Sequence of COPS5 (Q92905 whole entry, looked up, the tested form may be a part): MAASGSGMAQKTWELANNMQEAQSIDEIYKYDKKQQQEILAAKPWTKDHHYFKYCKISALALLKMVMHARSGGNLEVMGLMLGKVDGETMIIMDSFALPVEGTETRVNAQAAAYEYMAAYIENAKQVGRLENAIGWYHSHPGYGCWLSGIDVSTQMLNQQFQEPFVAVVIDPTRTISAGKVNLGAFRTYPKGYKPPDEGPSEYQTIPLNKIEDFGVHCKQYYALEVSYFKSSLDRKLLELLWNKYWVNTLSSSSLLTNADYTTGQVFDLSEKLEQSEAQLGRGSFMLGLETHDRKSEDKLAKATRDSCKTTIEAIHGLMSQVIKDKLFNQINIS

SMILES	log2 ratio of Biotin-Ahx-Ub-VS probe labelling
Cc1cccc(N(CCC#N)C(=O)CCl)c1C	-0.0126
COCC[C@@H](NC(=O)CCl)c1ccccc1	0.222
Cc1cccc(NC(=O)[C@@H]2CCCN2C(=O)CCl)n1	-0.0478
Cl.Cn1c(CNC(=O)CCl)nc2cccnc21	0.0916
Cl.O=C(CCl)N1CCn2ncc(O)c2C1	0.242
CN(CCC(O)c1ccc(Br)cc1)C(=O)CCl (stereo not given)	-0.266
O=C(CCl)NC1CCC(C(F)(F)F)CC1 (stereo not given)	-0.114
O=C(CCl)Nc1cccc2ncccc12	0.251
O=C(CCl)NCCc1ccc2c(c1)OCCO2	0.0882
O=C(CCl)N1CC=C(c2c[nH]c3ccccc23)CC1	-0.0638
CC(=O)C1CCCCN1C(=O)CCl (stereo not given)	-0.141
O=C(O)C1Cc2ccccc2CN1C(=O)CCl (stereo not given)	0.15
Cc1cc(C2CCCN2C(=O)CCl)nn1C.Cl (stereo not given)	0.0127
Cl.Cn1cnc2cc(CNC(=O)CCl)ccc21	-0.125
Cc1ccccc1C1(CNC(=O)CCl)CCOCC1	0.211
Cc1ccn2cc(CNC(=O)CCl)nc2c1.Cl	0.326
O=C(CCl)NC1CCC2(CC1)OCCO2	0.176
O=C(CCl)Nc1ccc(F)cc1Cl	-0.284
CS(=O)(=O)N1CCCN(C(=O)CCl)CC1	0.193
CC(NC(=O)CCl)c1ccc2[nH]ncc2c1 (stereo not given)	-0.00941

SMILES	log2 ratio of Biotin-Ahx-Ub-VS probe labelling
CN(C)S(=O)(=O)c1ccccc1CNC(=O)CCl	0.197
Cc1nc(-c2cccc(NC(=O)CCl)c2)cs1	-0.0825
Cc1cc(CC(C)NC(=O)CCl)n[nH]1 (stereo not given)	0.0799
CN(C)C(=O)c1ccc(NC(=O)CCl)cc1	0.125
CC(c1ccccc1)N(C)C(=O)CCl (stereo not given)	0.082
O=C(CN1CCN(C(=O)CCl)CC1)Nc1cccc(F)c1	0.273
CC(NC(=O)CCl)c1csc(-c2ccccc2)n1.Cl (stereo not given)	-0.00417
Cc1ccc(-c2nnc(C)[nH]2)c(NC(=O)CCl)c1	0.151
Cc1cccc2nc(CCNC(=O)CCl)cn12.Cl	-0.0623
Cc1ccc(CC(NC(=O)CCl)c2ccccn2)cc1.Cl (stereo not given)	-0.0198
O=C(CCl)Nc1ccc(N2CCCC2=O)cc1	0.31
NS(=O)(=O)c1ccc(Cl)c(NC(=O)CCl)c1	0.226
Cl.O=C(CCl)N1CCC(n2nc3ccccc3n2)CC1	-0.532
N#Cc1cnn(-c2ccccc2)c1NC(=O)CCl	-0.123
O=C(CCl)N1CCC(OCc2ccccc2F)CC1	-0.148
O=C(CCl)N1CCOC2(CCC2)CC1	-0.0213
Cc1ccc(CNC(=O)CCl)nc1C.Cl	0.0421
Cc1nc(CNC(=O)CCl)c2ccccn12.Cl	-0.109
O=C(CCl)N1CCCCC12CCOCC2	0.0647
CC(NC(=O)CCl)c1cccc2ccccc12 (stereo not given)	0.127
